Only some compounds are listed: those with a hit (about 0.37% of all), similar ones and a draw of the others.
Cdc42 wt – modulators (inhibitors or activators) of GTP binding to human Cdc42 wildtype | P60953 | GST-Cdc42 beads, Bodipy-GTP binding, flow cytometry; actives lie on both sides | percent activity (GTP binding), % at 10 µM | hit rate 0.2% among 190,000 | AID 761;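 active = percent activity GTP binding at least 20 points away from the 100% baseline, either down as inhibitor or up as activator; inconclusive = compound flagged as likely green fluorescent from well-wide comparison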;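 note: median bead fluorescence of bound Bodipy-FL-GTP at 100 nM; 0% = excess unlabeled GTP control and 100% = no compound control; below 100% means less GTP binding so inhibitor and above means activator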
Target sequence (P60953 whole entry, looked up): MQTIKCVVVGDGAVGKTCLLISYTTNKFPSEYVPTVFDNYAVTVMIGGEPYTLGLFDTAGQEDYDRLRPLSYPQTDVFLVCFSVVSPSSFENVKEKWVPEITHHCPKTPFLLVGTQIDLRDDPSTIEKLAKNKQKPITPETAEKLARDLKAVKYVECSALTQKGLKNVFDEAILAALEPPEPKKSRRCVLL
Rac1 act GTP bind – human Rac1 activated mutant GTP binding change | hit rate 0.11% among 190,000 | percent activity (GTP binding), % at 10 µM | GST-Rac1 activated beads, fluorescent GTP binding, flow cytometry; actives lie on both sides; 100% means binding = to untreated wells | AID 764;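 active = GTP binding at least 20 percentage points away from the 100% baseline, in either direction, so actives lie on both sides; inconclusive = Compound likely fluorescent itself, or too few beads counted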
Rac1 wt GTP bind – modulators of human Rac1 wildtype GTP binding; AID 757; hit rate 0.27% among 190,000; GTP binding activity (% of control), % at 10 µM; P63000; GST-Rac1 beads, fluorescent GTP binding, flow cytometry; actives lie on both sides; 0 = cold GTP competed, 100 = untreated;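 active = GTP binding activity at least 20 points away from the 100% control level, either lower or higher; inconclusive = compound flagged as likely green fluorescent, judged across all proteins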
HRas wt GTP bind – modulators of GTP binding to human HRas wildtype; P01112; GST-Ras wt beads, Bodipy-FL-GTP binding, flow cytometry; actives lie on both sides; GTP binding activity, % at 10 µM; hit rate 0.14% among 190,000; AID 759;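 active = GTP binding activity at least 20% away from the 100% baseline, either lowered as inhibitor or raised as activator; inconclusive = flagged as likely green fluorescent, judged across all proteins in the well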;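 note: 0% = unlabeled GTP competition control and 100% = no-compound control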
Target sequence (P01112 whole entry, looked up): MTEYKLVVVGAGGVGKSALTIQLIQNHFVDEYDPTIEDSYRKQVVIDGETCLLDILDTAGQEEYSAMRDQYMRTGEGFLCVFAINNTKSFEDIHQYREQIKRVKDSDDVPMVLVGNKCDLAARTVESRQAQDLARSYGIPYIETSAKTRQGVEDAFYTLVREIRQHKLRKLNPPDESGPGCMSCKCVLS
Rab2 wt GTP – changes GTP binding to wildtype dog Rab2A, up or down. GST-Rab2 wt beads, Bodipy-GTP binding, flow cytometry. GTP binding activity, % at 10 µM. hit rate 0.19% among 190,000. AID 760;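 active = GTP binding activity at least 20 points away from 100%, either lowered or raised; inconclusive = signal likely due to the compound's own green fluorescence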;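 note: 0% = beads with excess unlabeled GTP and 100% = no-compound control corrected for plate trend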
Rab7 wt modul – modulators of GTP binding to dog Rab7 wildtype GTPase. GST-Rab7 beads, fluorescent GTP binding, flow cytometry; actives lie on both sides; untreated = 100%, excess cold GTP = 0%. GTP binding activity (percent of control), % at 10 µM. hit rate 0.055% among 190,000;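 active = fluorescent GTP binding to Rab7 beads changed by at least 20 points from the 100% baseline, either direction, mostly lower; inconclusive = compound itself probably fluorescent, or too few beads counted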;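 note: median green fluorescence of bound Bodipy-FL-GTP per Rab7 bead population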
* = called active by the depositor; ? = inconclusive; [ ] = dose if it differs, or a comment.

SMILES | Cdc42 wt | Rac1 act GTP bind | Rac1 wt GTP bind | HRas wt GTP bind | Rab2 wt GTP | Rab7 wt modul
S=C(NCc1ccccc1)N1CCn2cccc2C1c1cccnc1 (stereo not given) | 98.0 | 95.0 | 97.0 | 98.0 | 96.0 | 97.0
CCOC(=O)COc1ccc(Br)cc1/C=C/c1[nH]c(=O)[nH]c(=O)c1[N+](=O)[O-] | 83.0 | 88.0 | 83.0 | 89.0 | 92.0 | 100.0
C=CCn1c(-c2csc(-c3ccc(Cl)cc3)n2)n[nH]c1=S | 116.0 | 101.0 | 120.0*[activator] | 110.0 | 112.0 | 105.0
Cc1cc(-c2n[nH]c(=S)n2/N=C/c2ccc(Cl)c([N+](=O)[O-])c2)n[nH]1 | 97.0 | 94.0 | 96.0 | 94.0 | 92.0 | 99.0
NC1=NC(=O)/C(=C\c2ccc(O)c([N+](=O)[O-])c2)S1 | 61.0* | 80.0 | 78.0* | 66.0* | 63.0* | 85.0
COc1cc2[nH]c(=S)nc(NCC3CCCO3)c2cc1OC (stereo not given) | 74.0* | 84.0 | 74.0* | 81.0 | 80.0 | 88.0
O=c1[nH]c2ccccc2c2nc3ccccn3c12 | 95.0 | 95.0 | 99.0 | 93.0 | 92.0 | 94.0
O=C(NCc1ccc2c(c1)OCO2)c1ccc(CSCc2cccc(Cl)c2)o1 | 79.0* | 82.0 | 83.0 | 82.0 | 80.0 | 88.0
COc1ccccc1-c1c(C)[nH]n2c(=O)c(Cc3ccccc3)c(C)nc12 | 100.0 | 95.0 | 98.0 | 95.0 | 96.0 | 94.0
CCOC(=O)CSc1ccc2nnc(-c3cccs3)n2n1 | 99.0 | 97.0 | 92.0 | 94.0 | 90.0 | 95.0
CC(C)=CCCC(C)CN1CCC(N2CCC(C(=O)NC(C)C)CC2)CC1 (stereo not given) | 98.0 | 97.0 | 98.0 | 96.0 | 97.0 | 94.0
COc1cc2[nH]c(=S)nc(NC3CCCCCC3)c2cc1OC | 69.0* | 83.0 | 60.0* | 66.0* | 69.0* | 88.0
Cc1nc(Nc2ccc(C(=O)O)cc2)nc(Nc2ccc(C(=O)O)cc2)c1[N+](=O)[O-] | 55.0* | 77.0* | 62.0* | 60.0* | 55.0* | 84.0
NS(=O)(=O)c1ccc(Nc2nc(-c3ccc(F)cc3)cs2)cc1 | 102.0 | 96.0 | 96.0 | 97.0 | 95.0 | 100.0
CCOC(=O)c1nc2sc3c(c2c(=O)n1C(C)C(=O)OCC)CCCC3 (stereo not given) | 98.0 | 99.0 | 101.0 | 99.0 | 100.0 | 102.0
COc1cc(/C=N/NC(=O)CN(Cc2ccco2)S(=O)(=O)c2ccccc2)ccc1O | 86.0 | 90.0 | 77.0* | 84.0 | 81.0 | 94.0
Cc1ccc(S(=O)(=O)ON=C2CCN(S(=O)(=O)c3ccccc3)CC2)cc1 | 95.0 | 97.0 | 97.0 | 97.0 | 97.0 | 99.0
CCc1cccc(CC)c1NC(=S)Nc1ccccc1 | 94.0 | 95.0 | 97.0 | 100.0 | 99.0 | 108.0
COc1cc(/C=N/NC(=O)c2sc(N)c(C#N)c2C)ccc1O | 96.0 | 96.0 | 93.0 | 93.0 | 90.0 | 95.0
O=C(O)c1ccccc1OCc1ccccc1Br | 139.0*[activator] | 126.0*[activator] | 142.0*[activator] | 122.0*[activator] | 129.0*[activator] | 120.0*[activator]
O=C(O)c1ccccc1C(=O)NCc1cccnc1 | 99.0 | 102.0 | 104.0 | 101.0 | 100.0 | 97.0
O=C(Nc1nnc(CC(=O)N2CCOCC2)s1)c1cccs1 | 104.0 | 99.0 | 107.0 | 102.0 | 102.0 | 102.0
N#CCc1c(C#N)c(N)nc(N2CCN(S(=O)(=O)c3ccccc3)CC2)c1C#N | 95.0 | 94.0 | 95.0 | 93.0 | 94.0 | 97.0
COc1ccc(C(=O)NC(=S)N2CC(C)OC(C)C2)cc1 (stereo not given) | 154.0*[activator] | 98.0 | 137.0*[activator] | 91.0 | 98.0 | 93.0
COc1ccc(C2(c3ccc(O)cc3O)CC(c3ccccc3Cl)NC(=S)N2)cc1 (stereo not given) | 98.0 | 96.0 | 96.0 | 98.0 | 95.0 | 95.0
SMILES | Cdc42 wt | Rac1 act GTP bind | Rac1 wt GTP bind | HRas wt GTP bind | Rab2 wt GTP | Rab7 wt modul
CCc1cc(C(=O)N2CCCC(CNS(=O)(=O)c3cccs3)C2)n(C)n1 (stereo not given) | 95.0 | 95.0 | 97.0 | 95.0 | 95.0 | 96.0
N#C/C(=C/c1ccc(-c2cc(C(=O)O)cc(C(=O)O)c2)o1)c1nc2ccccc2s1 | 71.0* | 77.0* | 70.0* | 75.0* | 67.0* | 86.0
NC(=O)COC(=O)CSc1ccc2ccccc2c1 | 89.0 | 91.0 | 94.0 | 96.0 | 97.0 | 105.0
O=C(Nc1nnc(-c2ccc3c(c2)OCCO3)o1)c1ccc(Cc2ccccc2)cc1 | 80.0 | 79.0* | 92.0 | 85.0 | 81.0 | 86.0
Cc1nnc(NC(=O)CSc2ccc3nnc(-c4ccccn4)n3n2)s1 | 92.0 | 94.0 | 98.0 | 97.0 | 93.0 | 104.0
COc1cccc(-c2cc(C(F)(F)F)c(C#N)c(=O)[nH]2)c1 | 81.0 | 77.0* | 80.0 | 83.0 | 78.0* | 85.0
COc1cc2[nH]c(=S)nc(NCCc3ccc(C)cc3)c2cc1OC | 45.0* | 65.0* | 49.0* | 54.0* | 49.0* | 69.0*
O=c1c2ccccc2nc2c3ccccc3c(Cl)nn12 | 80.0 | 85.0 | 69.0* | 81.0 | 78.0* | 86.0
CCn1cc(C(=O)OCC(=O)c2cc(C)n(-c3ccccc3)c2C)c(=O)c2ccc(C)nc21 | 87.0 | 87.0 | 90.0 | 93.0 | 90.0 | 100.0
CNC(=S)N1CCN(c2nc3ccccc3s2)CC1 | 95.0 | 97.0 | 100.0 | 94.0 | 94.0 | 96.0
CNC(=O)COC(=O)c1cc(NC(=O)c2ccco2)c(OC)c(OC)c1 | 78.0* | 87.0 | 83.0 | 81.0 | 80.0 | 87.0
COc1cc2[nH]c(=S)nc(NCCc3ccc(S(N)(=O)=O)cc3)c2cc1OC | 32.0* | 61.0* | 40.0* | 35.0* | 37.0* | 81.0
COc1ccc(CCNc2nc(=S)[nH]c3cc(OC)c(OC)cc23)cc1OC | 49.0* | 67.0* | 71.0* | 48.0* | 47.0* | 74.0*
Cc1ccc(C)c(OCCn2cc(/C=C(\C#N)C(=O)NCc3ccco3)c3ccccc32)c1 | 99.0 | 99.0 | 101.0 | 101.0 | 101.0 | 99.0
O=C(OCCN1CCCCC1)c1cc2ccccc2o1 | 114.0 | 102.0 | 123.0*[activator] | 106.0 | 106.0 | 102.0
COc1cc2[nH]c(=O)n(CCC(=O)NCCC(C)C)c(=O)c2cc1OC | 103.0 | 98.0 | 107.0 | 101.0 | 100.0 | 101.0
Nc1[nH]n2c(=O)c3c(nc2c1N=Nc1ccccc1)CCCC3 | 72.0* | 85.0 | 85.0 | 73.0* | 71.0* | 94.0
O=c1c2ccccc2nc2ccc(NCc3ccco3)nn12 | 87.0 | 92.0 | 93.0 | 82.0 | 79.0* | 93.0
COc1ccc(-c2cc(=O)c(C(=O)c3ccc(C)cc3)n[nH]2)cc1 | 95.0 | 105.0 | 121.0*[activator] | 100.0 | 99.0 | 110.0
O=C(O)c1ccccc1Sc1ncnc2sc3c(c12)CCC3 | 129.0*[activator] | 123.0*[activator] | 123.0*[activator] | 121.0*[activator] | 124.0*[activator] | 107.0
